According to PubChem BioAssay AID1376 (SRMLSC, 2008):
Out of some 220,000 compounds screened, about 530 (0.24%) were called active. Cut-off read from the data, not from the text of the source: active = inhibition above about 13%; inconclusive = no clear call, values can overlap the other calls; inactive = below that. The sample as a whole holds a higher share of actives than the screen did. Results with a measured potency or affinity are listed apart.

Each molecule was assayed against Bifunctional protein GlmU (Mycobacterium tuberculosis (strain ATCC 25618 / H37Rv)) (UniProt P9WMN3) (assay: inhibition of mycobacterial GlmU enzyme – biochemical, glucosamine-1-phosphate acetyltransferase (AID 1376;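 note: 0% = complete reaction with vehicle and 100% = reaction without substrate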)). Conditions: M. tuberculosis GlmU acetyltransferase enzyme assay; active compounds read high;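 tested at 30 µM in the primary screen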.
Bifunctional protein GlmU (Mycobacterium tuberculosis (strain ATCC 25618 / H37Rv)), sequence (P9WMN3 whole entry, looked up): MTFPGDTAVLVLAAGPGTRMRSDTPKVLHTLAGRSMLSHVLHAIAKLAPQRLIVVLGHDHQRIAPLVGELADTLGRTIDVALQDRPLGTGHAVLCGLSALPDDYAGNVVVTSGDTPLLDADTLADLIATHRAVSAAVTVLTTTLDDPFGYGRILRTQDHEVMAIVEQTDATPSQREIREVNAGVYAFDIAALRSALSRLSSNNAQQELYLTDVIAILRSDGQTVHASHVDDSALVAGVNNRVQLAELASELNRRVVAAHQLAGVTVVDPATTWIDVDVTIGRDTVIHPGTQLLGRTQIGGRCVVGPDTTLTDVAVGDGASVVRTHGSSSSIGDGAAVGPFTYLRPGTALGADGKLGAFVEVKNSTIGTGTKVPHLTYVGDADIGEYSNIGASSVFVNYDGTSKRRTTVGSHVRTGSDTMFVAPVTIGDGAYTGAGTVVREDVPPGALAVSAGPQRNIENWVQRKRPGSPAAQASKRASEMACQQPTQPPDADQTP

| Structure (SMILES) | inhibition |
| --- | --- |
| O=C(O)C1CC1c1ccc(Br)cc1 (configuration not stated) | 2.18% (inactive) |
| Cc1ccc(C)c(C2=CSC3=NS(=O)(=O)CCN23)c1 | 14.7% (active) |
| CCOc1ccc(/C=N/Nc2nc(=O)[nH]nc2C)cc1OC | 2.62% (inactive) |
| CCc1cc2c(SCC(=O)O)ncnc2s1 | -4.14% (inactive) |
| O=c1[nH]c2ccccc2nc1NCCN1CCOCC1 | -0.64% (inactive) |
| COc1cc(/C=N/Nc2nc3ccccc3s2)cc([N+](=O)[O-])c1O | 13.2% (active) |
| CC(C)(C)c1ccc(Oc2ccc(NC(=O)c3cccs3)cn2)cc1 | -0.97% (inactive) |
| COC(=O)c1cc(OC)cc(O)c1C(=O)c1c(O)cc(C)cc1O | 1.11% (inactive) |
| COc1ccc(/C=C2\SC(=O)N(CC(=O)NNC(=O)c3ccccc3O)C2=O)cc1OC | 13.8% (active) |
| CNC(=O)COC(=O)c1cc2c(s1)CCCC2 | -3.54% (inactive) |
| CC1CN(/C(=N\S(=O)(=O)c2ccccc2)c2ccccc2)CC(C)O1 (configuration not stated) | -2.86% (inactive) |
| COc1ccc2c(c1)c(C(=O)CN1CCC3(CC1)OCCO3)c(C)n2Cc1ccccc1 | -7.53% (inactive) |
| CCN(CC)C(=O)CSc1nc2ccccc2c(=O)n1CC1CCCCC1 | 13.3% (active) |
| COc1ccc(COc2ccccc2C(N)=O)cc1F | 3.33% (inactive) |
| Nc1nc2n(n1)C(c1ccc(F)cc1)CC(c1ccc(F)cc1)N2 (configuration not stated) | -1.02% (inactive) |
| N=C1/C(=C\c2ccc(-c3cccc(Cl)c3)o2)C(=O)N=C2SC=C(c3ccccc3)N12 | -2.27% (inactive) |
| CC(=O)NNC(=O)c1cc2c3ccccc3n(C)c2s1 | 2.59% (inactive) |
| COc1ccc(/C=C/C(=O)Nc2cc(C(F)(F)F)ccc2Cl)cc1OC | -4.68% (inactive) |
| COc1ccc(N2CC(C(=O)Nc3ccc4c(c3)OCO4)CC2=O)cc1 (configuration not stated) | -2.39% (inactive) |
| CN(C)c1ccc(/C=C/c2ccc3ccccc3[n+]2C)cc1 | -0.66% (inactive) |
| Cc1ccc(SC(C)c2nc(-c3ccccc3)no2)cc1 (configuration not stated) | 14.3% (active) |
| O=C(CN1CCN(Cc2ccccc2)CC1)N/N=C/c1cccnc1 | 1.02% (inactive) |
| COc1ccccc1C1C(C(=O)NCc2ccccc2)=C(C)Nc2ncnn21 (configuration not stated) | -0.29% (inactive) |
| O=C1CC(NCc2ccccc2)C(=O)N1c1ccc(F)cc1 (configuration not stated) | -3.58% (inactive) |
| Cc1ccccc1-n1c(C)cc(/C=C2/C(=N)N3C(c4ccccc4)=CSC3=NC2=O)c1C | -1.94% (inactive) |

| Structure (SMILES) | inhibition |
| --- | --- |
| N#Cc1ccccc1NC1=CC(=O)CCC1 | -6.37% (inactive) |
| Cc1ccc(C)c(NC(=S)NNC(=O)c2csc3c2CCCC3)c1 | -4.85% (inactive) |
| CC1CCc2ccc(F)cc2N1S(=O)(=O)c1cccs1 (configuration not stated) | 3.23% (inactive) |
| COc1ccc(CN2C(=O)NC(=O)/C(=C/c3ccc([N+](=O)[O-])s3)C2=O)cc1 | 6.92% (inactive) |
| CCCCN(CC)Cc1ccc(CNC(=S)Nc2cccc(F)c2)o1 | -3.9% (inactive) |
| O=C1OC(c2cccs2)=N/C1=C\c1ccc(-c2ccccc2Cl)o1 | 7.66% (inactive) |
| O=c1cc[nH]c2c(Cl)cccc12 | 17.7% (active) |
| COCCNC(=O)C1c2ccccc2C(=O)N(CCOC)C1c1ccc(F)cc1 (configuration not stated) | 1.96% (inactive) |
| CCCC(=O)OCCNc1cc(Sc2nc3ccccc3[nH]2)c2nonc2c1[N+](=O)[O-] | 9.67% (inactive) |
| O=c1cc(O)c2c(=O)n(-c3ccccc3)c3c(c2o1)CCCCC3 | 13% (active) |
| CCn1c(C)cc(/C=C2/SC(=S)NC2=O)c1C | 1.44% (inactive) |
| Cc1cc(C)c(C#N)c(SCC(=O)c2ccccc2)n1 | 2% (inactive) |
| COc1ccc(C2NC(=S)NC(C)=C2C(=O)Nc2ccccn2)cc1 (configuration not stated) | 2.34% (inactive) |
| Cc1cc(N2CCN(Cc3nc(-c4ccc(F)cc4)oc3C)CC2)cc(C)n1 | -0.06% (inactive) |
| CN(C)c1ncc(S(=O)(=O)c2ccc(Cl)cc2)c(-c2ccccc2)n1 | -0.58% (inactive) |
| Cc1cccc(-n2nc3c(c2NC(=O)CCC2CCCCC2)CS(=O)C3)c1C (configuration not stated) | 19.3% (active) |
| COc1cc(N=c2ssnc2Cl)cc(OC)c1OC | 14.1% (active) |
| CCC1=NN(C(=O)c2ccc(Br)cc2)C(O)(c2ccccc2)C1 (configuration not stated) | 1.41% (inactive) |
| CC(=O)Nc1ccc(/C=C(\C#N)C(=O)NC2CCCCC2C)cc1 (configuration not stated) | 3.98% (inactive) |
| COC(=O)c1ccccc1NC(=O)Nc1cccc(C)n1 | 1.31% (inactive) |
| Cc1cc(O)c2c(c1)C(=O)c1cc(O)cc(O)c1C2=O | -2.62% (inactive) |
| CCOc1ccc(NS(=O)(=O)c2ccc3[nH]c(=O)cc(C(=O)O)c3c2)cc1 | 5.18% (inactive) |
| Cc1ccc(/C=C2/NC(=O)N(Cc3ccccc3)C2=O)o1 | -1.11% (inactive) |
| Cc1sc(NC(=O)c2ccco2)nc1-c1ccc2c(c1)CC(C)N2C(=O)C1CC1 (configuration not stated) | 3.65% (inactive) |
| CC1=C(C#N)C(=O)N(C2CCS(=O)(=O)C2)C(=O)/C1=C\c1ccc(C)o1 (configuration not stated) | 5.88% (inactive) |

| Structure (SMILES) | inhibition |
| --- | --- |
| O=C(O)CCCN1C(=O)/C(=C/C=C/c2ccco2)SC1=S | 5.29% (inactive) |
| O=C(COC(=O)c1ccc(S(=O)(=O)N2CCCC2)cc1)Nc1ccc(N2CCOCC2)cc1 | -1.26% (inactive) |
| CSc1nccc(-c2c(-c3ccc(Cl)cc3)noc2C)n1 | 2.51% (inactive) |
| C=CCOc1ccc(Br)cc1/C=N/O | -4.35% (inactive) |
| CN(CC(=O)Nc1ccc2c(c1)OCO2)S(=O)(=O)c1ccc2c(c1)CCC(=O)N2 | 2.93% (inactive) |
| O=C(O)CCCN1C(=O)/C(=C\c2ccco2)SC1=S | 23.1% (inactive) |
| CCSc1nc2c(c(=O)[nH]c(=O)n2C)n1CC(O)COc1ccccc1 (configuration not stated) | -3.27% (inactive) |
| CC(C)C(=O)N1N=C2CCCCC2C1(O)C(F)(F)F (configuration not stated) | -2.41% (inactive) |
| CC(C)S(=O)(=O)C/C(N)=N/OS(=O)(=O)c1ccc(Cl)cc1 | 0.64% (inactive) |
| CCOC(=O)C1C(=O)NC(SCC(N)=O)=C(C#N)C1c1ccccc1OCC (configuration not stated) | 5.97% (inactive) |
| CCn1c(CSc2nc3ccccc3s2)nnc1SCC(=O)c1ccc(O)cc1O | 13% (active) |
| O=C(Nc1cccc(C(F)(F)F)c1)N1CCN(C(=O)Nc2cccc(C(F)(F)F)c2)CC1 | -0.83% (inactive) |
| CCOC(=O)CSc1nc2sc(C)c(C)c2c(=O)n1C | 3.47% (inactive) |
| O=C(NC1(C(F)(F)F)NC(=O)N(c2ccc(F)cc2)C1=O)c1cccs1 (configuration not stated) | -0.58% (inactive) |
| O=C(N/N=C/c1ccc(-c2cccc([N+](=O)[O-])c2)o1)c1ccccc1O | 0.51% (inactive) |
| CCOc1c(O)ccc(/C=C2\SC(=S)NC2=O)c1[N+](=O)[O-] | 12.8% (active) |
| CSc1nsc(/C=C/Nc2ccc(C(=O)O)cc2)c1C#N | -2.44% (inactive) |
| COc1ccccc1OCCCCN1CCN(C(c2ccccc2)c2ccccc2)CC1 | -0.89% (inactive) |
| O=S1(=O)CCC(N=Cc2cc(Br)ccc2O)C1 (configuration not stated) | -0.36% (inactive) |
| Cc1ccccc1NC(=O)CN1C(=O)S/C(=C\c2ccc(-c3cc(C(=O)O)ccc3C)o2)C1=O | 19.2% (inactive) |
| FC(F)(F)c1cnc(NNC(=S)Nc2cccnc2)c(Cl)c1 | 2.72% (inactive) |
| CCOC(=O)c1[nH]c2cc(OC)c(OC)cc2c1NC(=O)c1ccc2c(c1)OCO2 | 17.8% (active) |
| O=C(N/N=C1/CCS(=O)(=O)c2ccc(F)cc21)c1ccccn1 | -0.55% (inactive) |
| O=C(NCc1ccccc1Cl)c1ccc(-c2ccccc2)cc1 | -4.31% (inactive) |
| O=C(Cn1nc(-c2ccccc2)c2ccccc2c1=O)Nc1cccc(O)c1 | 3.9% (inactive) |

| Structure (SMILES) | inhibition |
| --- | --- |
| O=C(O)c1ccc(C(=O)O)c(C(=O)c2ccccc2)c1 | 1.74% (inactive) |
| COC(=O)CC1C(=O)NCCN1C(=O)CSc1nnnn1-c1ccc(OC)cc1 (configuration not stated) | -2.52% (inactive) |
| ON=Cc1cccn1-c1ccccc1 | 2.34% (inactive) |
| COc1ccc(OC)c2c1C(=O)C(Cl)=C(Cl)C2=O | 15.7% (active) |
| CCc1ccc(OCC(=O)c2c(O)c3ccccc3oc2=O)cc1 | -0.96% (inactive) |
| CNS(=O)(=O)c1cccc(C(=O)OCC(=O)Nc2ccc(N3CCCCC3)cc2)c1 | -3.94% (inactive) |
| COCCn1nnnc1C(C(C)C)N(Cc1cccnc1)Cc1cc2cc(OC)ccc2[nH]c1=O (configuration not stated) | 0.94% (inactive) |
| Clc1cccc(/C=N/Nc2ncnc3ccccc23)c1 | 14.7% (active) |
| Cc1cc(C)nc(Sc2ccc(/C=C(\C#N)C(=O)Nc3ccccc3)o2)n1 | -0.9% (inactive) |
| CCOC(=O)c1nc2ccccc2nc1C | 3.05% (inactive) |
| NC(=O)CSc1nnc(Cn2cnc3ccccc32)o1 | -3.79% (inactive) |
| COC(=O)C(O)(NC(=O)OCc1ccccc1)C(F)(F)F (configuration not stated) | 13.5% (active) |
| Cc1ccccc1Oc1ccc(NC(=O)C2CC=CCC2C(=O)O)cc1 (configuration not stated) | 3.98% (inactive) |
| COC(=O)c1sc(N2C(=O)C(=O)/C(=C(/O)c3ccc(C)cc3)C2c2ccco2)nc1C (configuration not stated) | -0.75% (inactive) |
| O=C(NC12CC3CC(CC(C3)C1)C2)c1cccnc1 | 2.68% (inactive) |
| O=C(O)Cn1cc(/C=N/NC(=O)c2cc3cc(Br)ccc3o2)c2ccccc21 | -0.33% (inactive) |
| CCOC(=O)Cc1c(C)[nH]n(-c2ccccc2)c1=O | 0.6% (inactive) |
| CCCCSc1nc(CCC)cc(=O)[nH]1 | 3.53% (inactive) |
| COC(=O)C1=C2c3[nH]c4ccccc4c3CCN2C(=O)CC1 | -2.64% (inactive) |
| O=C(NCc1ccc(F)cc1)C1CCCN(c2nc3ccsc3c(=O)s2)C1 (configuration not stated) | 2.37% (inactive) |
| Cc1ccc(N=C2NC(=O)/C(=C/C=C/c3ccco3)S2)cc1 | 4.9% (inactive) |
| CC(=O)NC(CCS(C)(=O)=O)C(=O)Nc1ccccc1 (configuration not stated) | 2.39% (inactive) |
